Reference: PubChem BioAssay

Test system: not listed separately
Assay: probe aLAP1 signal on lysate-treated microarray – cell lysate, small-molecule microarray, COS7 lysate, primary screen (AID 1124);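 further: lysate comes from COS7 cells expressing LAP1 and is applied at 0.3 µg/mL; score merges spot fluorescence near 667 nm with signal-to-noise over triplicate slides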
Details: probe aLAP1, fluorescence, higher = more signal
For CO[C@H]1COC(=O)[C@H](CCSC)NC(=O)CC=C[C@@H](C)COC(=O)[C@@H](OCc2ccccc2)C=C[C@@H]1C, the composite z-score was -0.0638.
Work on CCC(=O)[C@]12O[C@@]3([C@@H]4C(=O)OCC[C@@H]41)N(Cc1ccccc1)C(C)=C(C(=O)OC)[C@@H](c1ccccc1)N3C2=O yielded a composite z-score of -0.242.
With COC(=O)[C@@]1(Cc2ccc(OC)cc2)[C@H]2c3cc(C(=O)N(C)C)n(CCc4ccc(OC)c(Br)c4)c3C[C@H]2CN1C(=O)c1ccccc1 the composite z-score was 0.482.
Work on C#CCCCON=C1C[C@@H](O)[C@@H](O)[C@@H]2[C@@H]3C(=O)N(Cc4ccc5c(c4)OCO5)C(=O)[C@@H]3CC[C@H]12 yielded a composite z-score of 0.786.
COC(=O)c1c(CC[C@@H](CO)NC(=O)N[C@H](Cn2cc(-c3cncn3C)nn2)C(C)C)oc(C(C)=O)c1C(=O)OC gave a composite z-score of 0.203.
Compound CCOC(=O)C1=CC[C@@H](c2ccc(-c3ccc(OCc4ccccc4)cc3)c(OC)c2)N(S(=O)(=O)c2ccc(C)cc2)[C@H]1c1ccccc1 has a composite z-score of 0.87.

Test system: Sam68 (KHDRBS1)
Assay: compounds binding KHDRBS1 protein – biochemical, small-molecule microarray, 635 nm fluorescence, primary screen (AID 1125);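 further: score merges 667 nm channel intensity with signal to noise over triplicate slides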
Details: higher = more signal
Cc1ccc(S[C@]2(C(=O)NCCCN(C)C)CC(=O)N(C3CCCCC3)[C@@H]2c2ccc(CO)cc2I)cc1 gave a composite z-score of -0.171.
O=C1C2C=CC(C(O)C#Cc3ccccc3)N(Nc3ccccc3)C2C(=O)N1c1ccccc1 (configuration not stated) showed a composite z-score of 0.432.
For O=C1NC(=O)C2C1C=CC(C(O)C=Cc1ccc([N+](=O)[O-])cc1)N2Nc1ccccn1 (configuration not stated), the composite z-score was -0.257.
Work on Cc1ccc(S(=O)(=O)N[C@H]2COC(=O)CC=C[C@H](C)COC(=O)N[C@@H](C)C(=O)CC=C[C@@H]2C)cc1 yielded a composite z-score of 0.269.
In the case of Cc1ccc(N2C(=O)c3ccccc3[C@](C)(C(=O)NCC(C)C)[C@@H]2c2ccc(CO)cc2)nc1, the composite z-score is reported as -0.68.
Work on O=C1C2C=CC(C(O)c3ccccc3)N(n3cnnc3)C2C(=O)N1Cc1ccccc1 (configuration not stated) yielded a composite z-score of -0.493.
In the case of COc1cc([C@@H]2N[C@H](C(=O)O)Cc3c2[nH]c2ccccc32)cc(OC)c1OC, the composite z-score is reported as 0.0713.
C=CCNC(=O)[C@H]1[C@@H]2C(=O)O[C@@H](c3ccccc3)[C@@H](c3ccccc3)N2[C@@H](c2ccc(O)cc2)[C@]12C(=O)Nc1ccc(C#CCNC(N)=O)cc12 showed a composite z-score of 0.213.
Work on CCC#CCN(Cc1ccccc1Br)[C@H](/C=C/c1ccccc1)[C@@H](O)Cc1ccccc1 yielded a composite z-score of -1.13.
With CCCC=C(CCC)[C@@H](NC(=O)c1ccccc1)c1ccccc1 the composite z-score was -0.452.
Work on CO[C@H]1O[C@H](CO)[C@@H](OC(=O)CCc2ccccc2)[C@@H]2OC(=O)[C@H](Cc3cccc(Br)c3)C/C=C/C[C@@H](Cc3cccc(Br)c3)C(=O)O[C@@H]12 yielded a composite z-score of 0.7.
Compound C=CCC(OC(C)=O)[C@@H]1[C@@H](N(Cc2cccc3ccccc23)C(=O)c2ccc(C)cc2)c2cc(OCCCO)ccc2N1C(=O)c1ccc(-c2ccccc2)cc1 (some centres not stated) has a composite z-score of -0.087.
Compound Cc1ccc(N2C(=O)c3ccccc3[C@](C)(C(=O)O)[C@@H]2c2ccc(CO)cc2)nc1 has a composite z-score of -1.17.
Work on C[C@@H]1CC[C@H]2C(=O)N3[C@@H](CC[C@@H](C)[C@@H]3c3cccc(N4CCOCC4)c3)C(=O)N2[C@H]1c1cccc(N2CCOCC2)c1 yielded a composite z-score of 0.594.
In the case of Cc1ccc(S[C@]2(C(=O)NCCN3CCOCC3)CC(=O)N(C3Cc4ccccc4C3)[C@@H]2c2ccc(CO)cc2I)cc1, the composite z-score is reported as 0.458.
N#Cc1ccc(NN2C(C(O)c3ccc(I)cc3)C=CC3C(=O)N(c4ccccc4)C(=O)C32)cc1 (configuration not stated) showed a composite z-score of 1.29.
CCOC(=O)[C@H]1C/C=C/C[C@H](C(=O)OCC)C(=O)O[C@H]2[C@@H](OC)O[C@H](CO)[C@@H](OC(=O)Nc3ccc(Br)cc3)[C@@H]2OC1=O showed a composite z-score of 1.3.
Work on C[C@@H]1C=CCC(=O)OC[C@H]2O[C@@H](C=C[C@@H]2O)[C@H](C)C=CCC(=O)OC[C@H]2O[C@H]1C=C[C@@H]2O yielded a composite z-score of 0.65.
Compound CO[C@@H]1COC(=O)[C@H](C)NC(=O)CC=C[C@@H](C)[C@H](NS(=O)(=O)c2ccc(C)cc2)COC(=O)CC=C[C@@H]1C has a composite z-score of -0.354.
For C=C(CCCC)/C(=C/C[C@@H](OC(=O)c1ccncc1)c1cccc(OCCO)c1)c1cc(C(=O)OC)ccc1OC, the composite z-score was 1.19.
With [N-]=[N+]=NCc1ccccc1C[C@]1(C(N)=O)N=C(c2ccc(OCCCO)cc2)O[C@H]1c1ccccc1CN=[N+]=[N-] the composite z-score was 1.31.
With CCCCO[C@H]1C[C@H]2C(Br)=C[C@@]1(CO)C(=O)[C@]21CO1 the composite z-score was 0.362.
For CC(C)N1CC=CC23O[C@@H]4/C=C\CCCOC(=O)C4[C@H]2C(=O)N(CCCCCO)[C@@H]3C1=O (some centres not stated), the composite z-score was -1.74.
In the case of CO[C@@H]1COC(=O)[C@H](C)NC(=O)CC=C[C@@H](C)[C@H](OC)COC(=O)[C@H](C)NC(=O)CC=C[C@H]1C, the composite z-score is reported as 0.315.
Work on CCOC(=O)C[C@H]1[C@H](OC(=O)Cc2ccc3c(c2)OCO3)[C@@H](NC(=O)c2ccc3ccccc3c2)c2cc(OCCCO)ccc2N1C(=O)Cc1ccc(OC)cc1 yielded a composite z-score of 0.952.
Compound CCCN1C(=O)[C@@]2(CCS(=O)(=O)c3ccccc3)N=C(c3ccc(OCCCO)cc3)O[C@H]2c2ccccc21 has a composite z-score of 1.3.
Compound CCCC[C@@H]1C[C@H]1[C@@H](NC(=O)c1cccs1)c1ccc(Cl)cc1 has a composite z-score of -0.858.
C[C@H]1COC(=O)[C@@H]2CCCN2C(=O)[C@@H](C)COC(=O)[C@@H]2CCCN2C1=O gave a composite z-score of -1.02.
In the case of [N-]=[N+]=NCc1ccccc1C[C@@]1(C(=O)O)N=C(c2ccc(OCCCO)cc2)O[C@@H]1c1ccccc1N=[N+]=[N-], the composite z-score is reported as 1.3.
O=C1C2C=CC(C(O)C(c3ccccc3)c3ccccc3)N(Nc3ccc([N+](=O)[O-])cc3)C2C(=O)N1c1ccccc1 (configuration not stated) showed a composite z-score of 1.33.
With CO[C@H]1COC(=O)[C@H](CCSC)NC(=O)CC=C[C@@H](C)COC(=O)[C@@H](OCc2ccccc2)C=C[C@@H]1C the composite z-score was 0.51.
For CCC(=O)[C@]12O[C@@]3([C@@H]4C(=O)OCC[C@@H]41)N(Cc1ccccc1)C(C)=C(C(=O)OC)[C@@H](c1ccccc1)N3C2=O, the composite z-score was -1.07.
COC(=O)[C@@]1(Cc2ccc(OC)cc2)[C@H]2c3cc(C(=O)N(C)C)n(CCc4ccc(OC)c(Br)c4)c3C[C@H]2CN1C(=O)c1ccccc1 showed a composite z-score of 1.29.
Compound C#CCCCON=C1C[C@@H](O)[C@@H](O)[C@@H]2[C@@H]3C(=O)N(Cc4ccc5c(c4)OCO5)C(=O)[C@@H]3CC[C@H]12 has a composite z-score of 1.15.
For COC(=O)c1c(CC[C@@H](CO)NC(=O)N[C@H](Cn2cc(-c3cncn3C)nn2)C(C)C)oc(C(C)=O)c1C(=O)OC, the composite z-score was 1.27.
With CCOC(=O)C1=CC[C@@H](c2ccc(-c3ccc(OCc4ccccc4)cc3)c(OC)c2)N(S(=O)(=O)c2ccc(C)cc2)[C@H]1c1ccccc1 the composite z-score was 1.24.
